The text below walks through data of PubChem BioAssay (NCI).

Common to all, as to assay: NCI-60 one-dose screen, 48 h (100 = growth as untreated, 0 = no growth, -100 = all killed)
The subject of one assay is SR leukemia. Conditions: 10 µM unless noted.
A further assay relates to RPMI-8226 leukemia. Conditions: 10 µM.
Another assay relates to OVCAR-8 ovarian. The conditions noted are these: 10 µM unless noted.
For another assay, the system named is OVCAR-5 ovarian. The conditions noted are these: 10 µM unless noted.
For another assay, the system named is OVCAR-4 ovarian. Conditions: 10 µM unless noted.
In a further assay the test system is SK-OV-3 ovarian. The conditions noted are these: 10 µM.
In the next assay the test system is IGROV1 ovarian. Conditions: 10 µM unless noted.
A further assay concerns OVCAR-3 ovarian. Conditions: 10 µM unless noted.
The next assay deals with HS 578T breast. The conditions noted are these: 10 µM unless noted.
Another assay concerns NCI/ADR-RES ovarian. Conditions: 10 µM unless noted.

SMILES strings stand for the structures. About 83,000 compounds went through this panel and 20% of them were active in at least one assay; those are over-represented in the sample as a whole.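 Values shown are percent growth following 48 h exposure of cells in 96-well plates to a single concentration of compound; below 10 was considered active.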 Values without a mark were called inactive. Calls of active or inactive are those of the source.

Turning to `Cc1c(NCC(=O)Nc2nc3ccccc3[nH]2)c(=O)n(-c2ccccc2)n1C`, the growth was 92.4% in the assay on SR leukemia; 96.7% in the assay on RPMI-8226 leukemia; 99.9% with OVCAR-8 ovarian; 92.5% in the assay with OVCAR-5 ovarian; 88.3% in the assay on OVCAR-4 ovarian; 106% with SK-OV-3 ovarian. In addition, the growth was 102% in the assay with IGROV1 ovarian, 109% in the assay with OVCAR-3 ovarian and 101% in the assay on HS 578T breast.

For the compound `COc1ncc(F)c(OC)n1`, the growth in the assay with SR leukemia was 94%; with RPMI-8226 leukemia, 101%; in the assay with OVCAR-8 ovarian, 97.3%; in the assay on OVCAR-5 ovarian, 97.9%; in the assay with OVCAR-4 ovarian, 90%; in the assay with SK-OV-3 ovarian it was 97.8%. Moreover, the growth was 103% in the assay with IGROV1 ovarian, 114% with OVCAR-3 ovarian, 118% in the assay on HS 578T breast and 105% in the assay with NCI/ADR-RES ovarian.

As to `Cc1ccc2nc(NC(=O)CSC(=S)N3CCN(Cc4ccccc4)CC3)sc2c1`, the growth was 11.1% in the assay on SR leukemia; 8.2% (active) with RPMI-8226 leukemia; 0.825% (active) in the assay with OVCAR-8 ovarian; -36.3% (active) in the assay with OVCAR-5 ovarian; 12.6% in the assay on OVCAR-4 ovarian; -44.7% (active) with SK-OV-3 ovarian. Further, the growth in the assay on IGROV1 ovarian was -39.8% (active); in the assay on OVCAR-3 ovarian, -90.4% (active); in the assay on HS 578T breast, -0.695% (active); in the assay with NCI/ADR-RES ovarian, 22.6%.

Consider `CC(C)NCC(O)COc1ccc(CCOCC2CC2)cc1` (stereo not drawn), for which the growth was 78.3% with SR leukemia; 99.1% in the assay with RPMI-8226 leukemia; 93% in the assay with OVCAR-8 ovarian; 107% in the assay on OVCAR-5 ovarian; 82.5% in the assay with OVCAR-4 ovarian; 113% with SK-OV-3 ovarian. In addition, the growth with IGROV1 ovarian is 113%; with OVCAR-3 ovarian, 112%; with HS 578T breast, 109%.

Turning to `COc1ccc(-c2nn(-c3ccc(NC(=O)c4ccc(Cl)c(Cl)c4)cc3)cc2-c2ccncc2)cc1Cl`, the growth with SR leukemia is 27.4%; in the assay with RPMI-8226 leukemia, -35.4% (active); in the assay with OVCAR-8 ovarian, 63.8%; with OVCAR-5 ovarian, 60.9%; with OVCAR-4 ovarian it was 79.5%; with SK-OV-3 ovarian, 65.6%. Besides, the growth in the assay with IGROV1 ovarian was 61.9%; in the assay with OVCAR-3 ovarian it was 56.7%.

On to `NC(=O)c1cc(I)ccc1NC(=O)COc1ccc(Cl)cc1Cl`, for which the growth in the assay on SR leukemia was 40.9%; in the assay on RPMI-8226 leukemia, 96.3%; with OVCAR-8 ovarian, 102%; with OVCAR-5 ovarian, 103%; in the assay on OVCAR-4 ovarian it was 114%; in the assay with SK-OV-3 ovarian, 90.5%. The growth with IGROV1 ovarian was 89.3%; in the assay with OVCAR-3 ovarian it was 103%; in the assay with HS 578T breast, 106%; in the assay with NCI/ADR-RES ovarian, 82.3%.

Turning to `COc1ccc(-c2c3c(N)c4c(nc3nc3c2c(C)nn3-c2ccccc2)CCCC4)cc1`, the growth in the assay with SR leukemia was -25.8% (active); in the assay with RPMI-8226 leukemia it was -37.5% (active); in the assay on OVCAR-8 ovarian, 83.1%; in the assay with OVCAR-5 ovarian it was 90.1%; in the assay with OVCAR-4 ovarian it was 45.1%; in the assay with SK-OV-3 ovarian, 103%. Further, the growth in the assay on IGROV1 ovarian was 90.1%; with OVCAR-3 ovarian it was 88.8%; with HS 578T breast, 92.5%.

For the compound `O=C(Nc1ccc(Cl)c(Cl)c1)OCn1ncc2ccc([N+](=O)[O-])cc21`, the growth was 76.7% in the assay with SR leukemia; 83.4% with RPMI-8226 leukemia; 89% in the assay with OVCAR-8 ovarian; 77.5% with OVCAR-5 ovarian; 93.6% in the assay on OVCAR-4 ovarian; 86.2% in the assay on SK-OV-3 ovarian. Further, the growth is 75.5% in the assay on IGROV1 ovarian, 85.1% in the assay on OVCAR-3 ovarian and 75.4% in the assay on HS 578T breast.

As for `O=[N+]([O-])c1ccc2nc(N/N=C/c3ccc(O)cc3)sc2c1`, the growth in the assay on SR leukemia was 18.2%; in the assay on RPMI-8226 leukemia, 28.3%; in the assay on OVCAR-8 ovarian it was 59.9%; in the assay with OVCAR-5 ovarian, 113%; in the assay on OVCAR-4 ovarian, 56%; in the assay on SK-OV-3 ovarian, 82.4%. Also, the growth with IGROV1 ovarian was 46.6%; in the assay on OVCAR-3 ovarian, 51.3%; with HS 578T breast, 83.5%; with NCI/ADR-RES ovarian it was 81.7%.

As to `Nc1cc(Br)c(-c2nnc(CCC(=O)c3nc4ccccc4[nH]3)o2)c(Br)c1`, the growth is 18.5% in the assay on SR leukemia; 79.6% in the assay on RPMI-8226 leukemia; 95.2% with OVCAR-8 ovarian; 97.2% in the assay on OVCAR-5 ovarian; 82.4% in the assay with OVCAR-4 ovarian; 81.8% in the assay on SK-OV-3 ovarian. The growth in the assay on IGROV1 ovarian was 76.8%; in the assay on OVCAR-3 ovarian, 49.1%; in the assay on HS 578T breast, 99.6%.

`CCOC(=O)c1cc2c(n(C)c1=O)-c1cnn(-c3ccc(OC)cc3)c1CC2`: the growth in the assay with SR leukemia is 87.2%; with RPMI-8226 leukemia, 89.1%; with OVCAR-8 ovarian it was 93.8%; in the assay with OVCAR-5 ovarian, 95.2%; in the assay on OVCAR-4 ovarian, 106%; in the assay on SK-OV-3 ovarian, 108%. The growth with IGROV1 ovarian is 115%; in the assay on OVCAR-3 ovarian, 107%; with HS 578T breast it was 119%; in the assay on NCI/ADR-RES ovarian, 114%.

In the case of `Cc1nn(-c2ccccc2)c2nc3nc4c(c(N)c3c(-c3ccc(Cl)cc3)c12)CCCC4`, the growth with SR leukemia was -15.3% (active); in the assay on RPMI-8226 leukemia, 93%; with OVCAR-8 ovarian, 92.6%; in the assay with OVCAR-5 ovarian, 96.3%; in the assay with OVCAR-4 ovarian, 109%; in the assay with SK-OV-3 ovarian, 101%. The growth in the assay on IGROV1 ovarian was 104%; in the assay with OVCAR-3 ovarian, 114%; in the assay on HS 578T breast, 105%; in the assay on NCI/ADR-RES ovarian, 106%.

On to `CC(=O)OC[C@H](O)[C@@]1(O)CC[C@H]2[C@@H]3CCC4=CC(=O)CC[C@]4(C)[C@H]3[C@@H](O)C[C@@]21C`, for which the growth with SR leukemia is 99.9%; in the assay on RPMI-8226 leukemia, 89.8%; in the assay with OVCAR-8 ovarian it was 98.5%; in the assay on OVCAR-5 ovarian, 96.6%; in the assay with OVCAR-4 ovarian, 105%; in the assay on SK-OV-3 ovarian, 90.8%. In addition, the growth with IGROV1 ovarian was 111%; with OVCAR-3 ovarian, 108%; in the assay with HS 578T breast it was 114%; in the assay with NCI/ADR-RES ovarian, 102%.

`Cc1cc(=O)c2c(C)ccc(C)c2[nH]1`: the growth with SR leukemia was 110%; with RPMI-8226 leukemia, 105%; with OVCAR-8 ovarian it was 94.5%; in the assay with OVCAR-5 ovarian it was 97.3%; in the assay with OVCAR-4 ovarian it was 106%; in the assay with SK-OV-3 ovarian, 107%. In addition, the growth in the assay with IGROV1 ovarian is 103%; in the assay on OVCAR-3 ovarian, 169%; in the assay on HS 578T breast it was 108%; in the assay with NCI/ADR-RES ovarian it was 100%.
